Source: PubChem BioAssay (NCI)
About 83,000 compounds went through this panel and 20% of them were active in at least one assay; those are over-represented in the sample as a whole.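 Cell lines were cultured in 96-well plates, exposed to a single compound concentration, and assessed for percent growth 48 hours later.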 Activity calls are given as the source filed them. The calls were made as follows: active = growth percent below 10; inactive = the rest.

Legend:
Test in all cases: NCI-60 one-dose screen, 48 h (100 = growth as untreated, 0 = no growth, -100 = all killed)
Settings in all cases: 10 µM unless noted
HCT-15 colon = system: HCT-15 colon
HT29 colon = system: HT29 colon
SNB-75 CNS = system: SNB-75 CNS
SNB-19 CNS = system: SNB-19 CNS
U251 CNS = system: U251 CNS
PC-3 prostate = system: PC-3 prostate
SK-MEL-5 melanoma = system: SK-MEL-5 melanoma
UACC-62 melanoma = system: UACC-62 melanoma
SK-MEL-28 melanoma = system: SK-MEL-28 melanoma
SK-MEL-2 melanoma = system: SK-MEL-2 melanoma
SN12C renal = system: SN12C renal
UO-31 renal = system: UO-31 renal
TK-10 renal = system: TK-10 renal
ACHN renal = system: ACHN renal
CAKI-1 renal = system: CAKI-1 renal
A498 renal = system: A498 renal
CCRF-CEM leukemia = system: CCRF-CEM leukemia
MOLT-4 leukemia = system: MOLT-4 leukemia
LOX IMVI melanoma = system: LOX IMVI melanoma
EKVX NSCLC = system: EKVX NSCLC

Measured: growth

C/C(=C\CCc1ccsc1)CC/C=C(\C)CCCN1CCSCC1
inactive: HCT-15 colon 82.5% | HT29 colon 88.1% | SNB-75 CNS 101% | SNB-19 CNS 96.1% | U251 CNS 88.5% | PC-3 prostate 80.4% | SK-MEL-5 melanoma 77.2% | UACC-62 melanoma 77% | SK-MEL-28 melanoma 94.6% | SK-MEL-2 melanoma 89.3% | SN12C renal 78.9% | UO-31 renal 59.9% | TK-10 renal 108% | ACHN renal 94.7% | CAKI-1 renal 87.5% | A498 renal 23.5% | CCRF-CEM leukemia 73.7% | MOLT-4 leukemia 81.2%

O=C1NC(=O)/C(=C\c2ccco2)S1
inactive: HCT-15 colon 100% | HT29 colon 114% | SNB-75 CNS 97.7% | SNB-19 CNS 101% | U251 CNS 101% | PC-3 prostate 101% | UACC-62 melanoma 91.7% | LOX IMVI melanoma 91.5% | SK-MEL-28 melanoma 113% | SK-MEL-2 melanoma 105% | SN12C renal 95.8% | UO-31 renal 67.5% | TK-10 renal 102% | ACHN renal 100% | A498 renal 75.8% | CCRF-CEM leukemia 95.9% | MOLT-4 leukemia 111%

Cc1n(Cc2ccc3ccccc3c2)cc[n+]1Cc1ccc2ccccc2c1
active: HT29 colon 1.25% | SNB-75 CNS 1.07% | SNB-19 CNS 2.02% | U251 CNS 8.17% | SK-MEL-5 melanoma -92% | UACC-62 melanoma -40.3% | SK-MEL-28 melanoma -11.6% | SN12C renal 2.52%
inactive: HCT-15 colon 85.3% | PC-3 prostate 14.1% | EKVX NSCLC 47% | UO-31 renal 81.5% | TK-10 renal 23.5% | ACHN renal 80.1% | A498 renal 31.2% | CCRF-CEM leukemia 24.1%

COC(=O)c1cc2oc(/C=N\NC(=O)c3cc4oc(C)c(C)c4[nH]3)cc2[nH]1
inactive: HCT-15 colon 108% | HT29 colon 111% | SNB-75 CNS 112% | SNB-19 CNS 102% | U251 CNS 100% | PC-3 prostate 72% | UACC-62 melanoma 115% | LOX IMVI melanoma 107% | SK-MEL-28 melanoma 110% | SK-MEL-2 melanoma 109% | EKVX NSCLC 91.6% | SN12C renal 120% | UO-31 renal 94.7% | TK-10 renal 132% | ACHN renal 104% | CAKI-1 renal 80.5% | A498 renal 115% | CCRF-CEM leukemia 83.7%

CC1Cc2ccccc2N1C(=O)c1ccc(C(=O)c2ccccc2)cc1 (stereo unspecified)
inactive: HCT-15 colon 86% | HT29 colon 89.4% | SNB-75 CNS 94.3% | SNB-19 CNS 90.5% | U251 CNS 63.5% | PC-3 prostate 97% | UACC-62 melanoma 73.6% | LOX IMVI melanoma 83% | SK-MEL-28 melanoma 99.5% | SK-MEL-2 melanoma 19% | EKVX NSCLC 88.3% | SN12C renal 81.9% | UO-31 renal 49.8% | TK-10 renal 84.1% | ACHN renal 89.7% | CAKI-1 renal 77.8% | A498 renal 95.5% | CCRF-CEM leukemia 94.3% | MOLT-4 leukemia 91.5%

C/C(=C\CCc1ccoc1)CC/C=C(\C)CCCC1COC(=O)C1 (stereo unspecified)
inactive: HCT-15 colon 99.2% | HT29 colon 113% | SNB-75 CNS 96.7% | SNB-19 CNS 99.6% | U251 CNS 95.6% | PC-3 prostate 91.2% | SK-MEL-5 melanoma 98.6% | UACC-62 melanoma 80% | SK-MEL-28 melanoma 96.9% | SK-MEL-2 melanoma 100% | SN12C renal 94.8% | UO-31 renal 78.8% | TK-10 renal 114% | ACHN renal 97.5% | CAKI-1 renal 94.4% | A498 renal 91.3% | MOLT-4 leukemia 92.2%

COc1cc2c(cc1OC)C(=O)/C(=C/c1cccc(OCC(=O)c3ccccc3)c1)C2
inactive: HCT-15 colon 83.4% | HT29 colon 42.1% | SNB-75 CNS 85.2% | SNB-19 CNS 93.3% | U251 CNS 74.2% | PC-3 prostate 62% | UACC-62 melanoma 68.1% | LOX IMVI melanoma 72.3% | SK-MEL-28 melanoma 107% | SK-MEL-2 melanoma 44.1% | EKVX NSCLC 94.4% | SN12C renal 88.8% | TK-10 renal 122% | ACHN renal 96.9% | CAKI-1 renal 93.4% | A498 renal 103% | CCRF-CEM leukemia 38% | MOLT-4 leukemia 55.3%

FC(F)(F)c1cc(-c2nnc3n2N=C(N2CCCC2)CS3)cc(C(F)(F)F)c1
inactive: HCT-15 colon 96.9% | HT29 colon 86.2% | SNB-75 CNS 29.6% | SNB-19 CNS 65.4% | U251 CNS 37.6% | PC-3 prostate 84.2% | SK-MEL-5 melanoma 80.5% | UACC-62 melanoma 69.1% | SK-MEL-28 melanoma 101% | EKVX NSCLC 80.6% | SN12C renal 69.2% | UO-31 renal 48.8% | ACHN renal 47.1% | CAKI-1 renal 87.7% | A498 renal 10.6% | CCRF-CEM leukemia 86.4% | MOLT-4 leukemia 90.5%
active: TK-10 renal -22.1%

O=[N+]([O-])c1ccc(N=Nc2c(Cl)cc(O)cc2Cl)cc1
active: HCT-15 colon -25.7% | HT29 colon 8.53% | SNB-75 CNS -10.4% | PC-3 prostate 8.4% | SK-MEL-5 melanoma -58.7% | UACC-62 melanoma -44.1% | SK-MEL-2 melanoma -19.1% | EKVX NSCLC 1.71% | SN12C renal 0.728% | UO-31 renal -31.5% | TK-10 renal 9.62% | ACHN renal 1.34% | CAKI-1 renal -11.9% | A498 renal -26.4% | CCRF-CEM leukemia 8.97% | MOLT-4 leukemia -19%
inactive: SNB-19 CNS 20.1% | U251 CNS 10%

Cc1cc(=O)[nH]c(/C(=N/Nc2ccccc2)C(=O)c2ccc(Cl)cc2)n1
inactive: HCT-15 colon 112% | HT29 colon 105% | SNB-75 CNS 128% | SNB-19 CNS 95.5% | U251 CNS 107% | PC-3 prostate 92.6% | UACC-62 melanoma 92% | LOX IMVI melanoma 98.9% | SK-MEL-28 melanoma 110% | SK-MEL-2 melanoma 102% | EKVX NSCLC 103% | SN12C renal 93.2% | UO-31 renal 116% | TK-10 renal 65.5% | ACHN renal 111% | CAKI-1 renal 104% | A498 renal 84% | CCRF-CEM leukemia 66% | MOLT-4 leukemia 39.8%

O=Cc1ncc(-c2ccc(C(F)(F)F)cc2)c(NC2CCCCCC2)n1
active: HCT-15 colon -79% [100 µM] | HT29 colon -80.8% [100 µM] | SNB-75 CNS -15.7% [100 µM] | SNB-19 CNS -47.6% [100 µM] | U251 CNS -98.2% [100 µM] | PC-3 prostate -81.7% [100 µM] | SK-MEL-5 melanoma 5.66% [100 µM] | UACC-62 melanoma -90.1% [100 µM] | SK-MEL-28 melanoma -71.4% [100 µM] | SK-MEL-2 melanoma -79.8% [100 µM] | SN12C renal -87.4% [100 µM] | UO-31 renal -90.8% [100 µM] | TK-10 renal -94.9% [100 µM] | ACHN renal -99.5% [100 µM] | A498 renal -73.1% [100 µM] | MOLT-4 leukemia -60% [100 µM]

COC(=O)C1CCN(S(=O)(=O)c2ccc(-c3ccccc3)cc2)CC1
inactive: HCT-15 colon 110% | HT29 colon 109% | SNB-75 CNS 87.8% | SNB-19 CNS 98.5% | U251 CNS 111% | PC-3 prostate 90.3% | UACC-62 melanoma 98.2% | LOX IMVI melanoma 107% | SK-MEL-28 melanoma 105% | EKVX NSCLC 108% | SN12C renal 105% | UO-31 renal 97.1% | TK-10 renal 122% | ACHN renal 110% | CAKI-1 renal 99.8% | A498 renal 125% | CCRF-CEM leukemia 138% | MOLT-4 leukemia 161%
active: SK-MEL-2 melanoma 8.48%

COc1cccc(/C=N\NC(=O)c2ccncc2)c1O
inactive: HCT-15 colon 23.9% | HT29 colon 67.6% | SNB-75 CNS 57.1% | SNB-19 CNS 52.6% | U251 CNS 31.6% | PC-3 prostate 47.1% | UACC-62 melanoma 41.2% | LOX IMVI melanoma 15.2% | SK-MEL-28 melanoma 69.6% | SK-MEL-2 melanoma 43.8% | EKVX NSCLC 78.8% | SN12C renal 62.8% | UO-31 renal 29% | TK-10 renal 41.1% | ACHN renal 31.2% | CAKI-1 renal 13.2% | MOLT-4 leukemia 13.9%

OCCCc1n(Cc2ccc3ccccc3c2)c2ccccc2[n+]1Cc1ccc2ccccc2c1
active: HT29 colon 6.48% | SNB-19 CNS 3.3% | SK-MEL-5 melanoma -97.8% | UACC-62 melanoma -48.2% | SK-MEL-28 melanoma -28% | SN12C renal 8.7%
inactive: HCT-15 colon 86.4% | SNB-75 CNS 19.8% | U251 CNS 13.6% | PC-3 prostate 22.9% | EKVX NSCLC 47.6% | UO-31 renal 76.4% | TK-10 renal 37.5% | ACHN renal 81.6% | A498 renal 46% | CCRF-CEM leukemia 30.8% | MOLT-4 leukemia 19.7%

O=C(c1ccccc1)c1ccc(Oc2ccc([N+](=O)[O-])cc2[N+](=O)[O-])cc1
inactive: SNB-75 CNS 85.2% | SNB-19 CNS 77.4% | U251 CNS 35% | PC-3 prostate 75.4% | SK-MEL-5 melanoma 32.2% | UACC-62 melanoma 62% | SK-MEL-2 melanoma 34.9% | EKVX NSCLC 99.6% | SN12C renal 71.6% | TK-10 renal 83.4% | ACHN renal 50.4% | CAKI-1 renal 27.3% | CCRF-CEM leukemia 27.4% | MOLT-4 leukemia 78.3%
active: HCT-15 colon 2.7% | HT29 colon 2.81%

O=C(Nc1ccc(Cl)cc1)Nc1nc2ccc(OC(F)(F)F)cc2o1
inactive: HCT-15 colon 77.5% | HT29 colon 84.7% | SNB-75 CNS 97% | SNB-19 CNS 93.2% | U251 CNS 83.1% | PC-3 prostate 44.7% | SK-MEL-5 melanoma 90.8% | UACC-62 melanoma 82.9% | SK-MEL-28 melanoma 108% | SK-MEL-2 melanoma 131% | SN12C renal 92.5% | UO-31 renal 87.9% | TK-10 renal 92.9% | ACHN renal 89.4% | CAKI-1 renal 92.7% | A498 renal 119% | MOLT-4 leukemia 76.4%

CCCCCCC(CC#N)(CCC)CCCC (stereo unspecified)
inactive: HCT-15 colon 108% | HT29 colon 111% | SNB-75 CNS 88.7% | SNB-19 CNS 100% | U251 CNS 104% | PC-3 prostate 92.2% | UACC-62 melanoma 101% | LOX IMVI melanoma 89.8% | SK-MEL-28 melanoma 104% | SK-MEL-2 melanoma 123% | SN12C renal 97.8% | UO-31 renal 97.6% | TK-10 renal 102% | ACHN renal 99% | A498 renal 100% | MOLT-4 leukemia 97.5%
